Laboratory results published in the supplement of paper PMC6555819.

Key:
Assay in all cases: PBM binding z-score (relative to random genomic background probes); higher = stronger binding; sequences stand for … in GC…GCGATTGACAGCGTAGAATGAAGG
[1] = system: PPARg:RXRa DBDmut IVT, anti-RXR (DBD mutation: RXRa K156A/R161A, NR concentration 270 nM, RXRa partner concentration 90 nM)
Method in brief: (§1)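 Binding buffer was PBS pH 7.4 with 2% milk, 0.02% Triton X-100, 1 mM DTT, 0.2 mg/mL BSA and 0.4 mg/ml salmon testes DNA. In it, ligand-free nuclear receptor dimers were incubated 1 h on custom Agilent 4×180K protein-binding microarrays carrying double-stranded probes. Antibodies against each partner (one per run) detected binding, and z-scores were calculated against random background probes after regression normalization of scanned fluorescence.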

[2] = system: PPARg:RXRa IVT, anti-PPARg (NR concentration 270 nM, RXRa partner concentration 90 nM)
Method in brief: as §1

[3] = system: PPARg DBDmut:RXRa IVT, anti-PPARg (DBD mutation: PPARg1 K132A/R137A, NR concentration 270 nM, RXRa partner concentration 90 nM)
Method in brief: as §1

[4] = system: PPARg DBDmut IVT, anti-PPARg (DBD mutation: PPARg1 K132A/R137A, NR concentration 270 nM)
Method in brief: as §1

[5] = system: PPARg homodimer (NR concentration 180 nM)
Method in brief: as §1

[6] = system: PXR:RXRa (NR concentration 270 nM, RXRa partner concentration 90 nM)
Method in brief: as §1

[7] = system: PXR homodimer (NR concentration 270 nM)
Method in brief: as §1

[8] = system: RARa:RXR (NR concentration 270 nM, RXRa partner concentration 90 nM)
Method in brief: as §1

[9] = system: RARa homodimer (NR concentration 270 nM)
Method in brief: as §1

[10] = system: RARb:RXRa (NR concentration 270 nM, RXRa partner concentration 90 nM)
Method in brief: as §1

[11] = system: RARb homodimer (NR concentration 270 nM)
Method in brief: as §1

[12] = system: RARg:RXRa (NR concentration 270 nM, RXRa partner concentration 90 nM)
Method in brief: as §1

[13] = system: RARg homodimer (NR concentration 270 nM)
Method in brief: as §1

[14] = system: RXRa DBDmut IVT, anti-RXR (DBD mutation: RXRa K156A/R161A, NR concentration 90 nM)
Method in brief: as §1

[15] = system: RXRa homodimer (NR concentration 180 nM)
Method in brief: as §1

[16] = system: THRa:RXRa (NR concentration 90 nM, RXRa partner concentration 90 nM)
Method in brief: as §1

[17] = system: THRa homodimer (NR concentration 90 nM)
Method in brief: as §1

[18] = system: VDR homodimer (NR concentration 270 nM)
Method in brief: as §1

| Sequence | PBM binding z-score [1] | PBM binding z-score [2] | PBM binding z-score [3] | PBM binding z-score [4] | PBM binding z-score [5] | PBM binding z-score [6] | PBM binding z-score [7] | PBM binding z-score [8] | PBM binding z-score [9] | PBM binding z-score [10] | PBM binding z-score [11] | PBM binding z-score [12] | PBM binding z-score [13] | PBM binding z-score [14] | PBM binding z-score [15] | PBM binding z-score [16] | PBM binding z-score [17] | PBM binding z-score [18] |
| --- | --- | --- | --- | --- | --- | --- | --- | --- | --- | --- | --- | --- | --- | --- | --- | --- | --- | --- |
| GCTAGTTGGTCAGTAAAAGATCACACACCGGTCG | 0.304 | 0.185 | -0.527 | 0.421 | 0.2 | -0.208 | -0.161 | 0.0692 | 0.555 | 0.45 | 0.519 | 0.262 | 0.586 | -0.0346 | 0.0545 | -0.299 | -0.336 | -0.296 |
| CTTCCAAGGTCAGCAGGTCAGTGAAAGCGACGTG | 3.41 | 3.82 | -0.278 | -0.339 | 3.61 | 3.42 | 0.858 | 4.68 | 1.77 | 5.26 | 5.26 | 6.14 | 6.94 | 2.24 | 5.48 | 3.83 | 2.79 | 1.68 |
| AGAATAAGGTTACCAAAGATCAGGGAAACGCTTG | 2.55 | 2.26 | 1.2 | 1.13 | 0.8 | 1.03 | 0.338 | 1.61 | 0.942 | 2.57 | 1.1 | 2.06 | 2 | 0.391 | 2.36 | 2.69 | 0.914 | 0.232 |
| ATCTCTTGGTAAGACTCAGTTCAGTGAAGAACGC | 0.682 | 0.216 | 1.42 | 1.19 | 1.11 | 1.12 | 2.04 | 0.274 | 1.84 | 0.518 | 0.908 | 0.084 | 0.186 | 0.852 | -0.0369 | 0.736 | 1.13 | 1.76 |
| CCTACTGGGCCATCAGGTCGTTGATATCAACGTT | 4.23 | 4.12 | -0.38 | -0.752 | 0.382 | 0.0795 | -0.323 | 0.272 | -0.616 | 0.569 | 0.879 | 0.238 | 0.401 | 0.0318 | 0.133 | 1.42 | 1.06 | 0.424 |
| TCTTGTAGATCAGCAGGTTGAGAAAGCTGGCCAA | 1.7 | -0.16 | -1.19 | -1.18 | -0.343 | 0.181 | -0.51 | 0.426 | -0.127 | -0.0315 | -0.505 | -0.343 | -0.727 | 0.441 | 0.0477 | -0.234 | -0.41 | -0.222 |
| AGAATAAGGTTATTAAGATCAGGGAATTGCGGTC | 2.24 | 1.81 | 1.52 | 0.812 | 1.04 | 1.13 | 0.666 | 1.49 | 1.34 | 1.72 | 1.1 | 1.39 | 1.13 | 1.47 | 1.58 | 2.42 | 0.933 | 0.967 |
